Assay results as given in PubChem BioAssay AID1851 (National Center for Advancing Translational Sciences (NCATS), 2009).
Several values for one entry are separate records, joined by “and”; a condition that tells them apart may be missing. Equal entries are not always repeated. Hit rate of the full screen: of about 16,000 compounds, about 5,800 (36%) were called active. Not shown: some 23% with an inconclusive outcome. Calls come from the whole dose curve; as a rule, active = well fitted curve in the direction sought with a large enough effect; inconclusive = small, poorly fitted or top-dose-only effect, or effect the other way; inactive = no such curve, though single readings can be large or run the other way. The list shows a part of the results.
% is set by controls: 0 for no effect and ±100 for the full control effect.

What follows are compounds tested against Cytochrome P450 2C19 (Homo sapiens) (UniProt P33261) (assay: Cytochrome panel assay with activity outcomes). Conditions: recombinant CYP, pro-luciferin dealkylation, luminescence, p450-cyp2c19; series mostly up to 57.1 µM.
Cytochrome P450 2C19 (Homo sapiens), sequence (P33261 whole entry, looked up): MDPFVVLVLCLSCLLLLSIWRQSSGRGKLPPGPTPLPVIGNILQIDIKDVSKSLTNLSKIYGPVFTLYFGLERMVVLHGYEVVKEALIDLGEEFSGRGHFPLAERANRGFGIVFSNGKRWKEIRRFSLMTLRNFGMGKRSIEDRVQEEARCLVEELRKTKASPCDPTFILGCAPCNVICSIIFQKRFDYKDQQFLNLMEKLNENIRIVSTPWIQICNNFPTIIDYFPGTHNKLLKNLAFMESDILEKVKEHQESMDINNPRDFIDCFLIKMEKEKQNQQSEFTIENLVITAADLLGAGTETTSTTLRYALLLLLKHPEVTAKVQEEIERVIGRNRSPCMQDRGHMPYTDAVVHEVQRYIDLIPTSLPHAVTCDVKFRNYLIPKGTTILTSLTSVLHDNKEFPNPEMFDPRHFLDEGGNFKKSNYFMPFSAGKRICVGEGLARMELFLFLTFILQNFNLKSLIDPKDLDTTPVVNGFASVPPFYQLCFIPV
With Cn1c(OCc2ccc3c(c2)OCO3)nc2c1c(=O)n(Cc1ccc(Cl)c(Cl)c1)c(=O)n2C the AC50 was 10 µM (active).
C/C=C\C1=C(CO)C(=O)C2O[C@]2(CC=C(C)C)C1=O (some centres not stated) was tested, and the activity, negative = inhibition was -25.8% [at 11.4 µM] (inactive).
In the case of COC(=O)c1ccccc1-c1ccc(/C=C2\C(=O)N(c3ccccc3)N=C2c2ccccc2)o1, the AC50 is reported as 1.41 µM (active).
In the case of Cc1ccc(NC(=S)NC(=O)c2c(-c3ccccc3Cl)noc2C)cc1, the AC50 is reported as 2 µM (active).
For O=C(O)/C=C\C(=O)Nc1ccccn1, the activity, negative = inhibition was 14.6% [at 11.4 µM] (inactive).
In the case of CS(=O)(=O)Nc1c(O)ccc2c1CCC[C@H]2C1=NCCN1, the AC50 is reported as “inactive”.
For Cc1ccc(CC(=O)N2CC(C)OC(C)C2)cc1 (configuration not stated), the AC50 was 8.91 µM (active).
CN1CCN(c2ncc3nc(-c4cc(F)cc(F)c4)c(=O)n(CCC#N)c3n2)CC1 was tested, and the AC50 was “inactive”.
In the case of NS(=O)(=O)c1ccc(NC(=O)Nc2cccc3ccccc23)cc1, the activity, negative = inhibition is reported as 2.76% [at 11.4 µM] (inactive).
In the case of Cc1noc(C)c1-c1nccc(NC2CC2)n1, the AC50 is reported as 10 µM (active).
O=S(=O)(c1cccc2c(Cl)cccc12)N1CCCNCC1 was tested, and the AC50 was “inactive”.
In the case of CC1=NN(c2ccccc2)C(=O)C1, the AC50 is reported as “inactive”.
In the case of CCc1ccccc1N1C(=O)c2cccc3c(N4CCOCC4)c([N+](=O)[O-])cc(c23)C1=O, the AC50 is reported as 3.98 µM (active).
With Cc1cc(C)cc(C(=O)N(C)[C@H](Cc2ccc(-c3ccccc3)cc2)C(=O)N[C@@H](Cc2c[nH]c3ccccc23)C(=O)O)c1 the AC50 was 10 µM (active).
c1ccc(-c2ccccn2)nc1 was tested, and the AC50 was “inactive”.
O=C(COC(=O)c1cccnc1Nc1cccc(C(F)(F)F)c1)NCc1ccc2c(c1)OCO2 was tested, and the AC50 was 3.55 µM (active).
In the case of COc1cc(C(=O)Oc2ccccc2/C=N/NC(=O)c2ccc(C)cc2)cc(OC)c1OC, the AC50 is reported as 0.398 µM (active).
Cc1ccc(-c2csc3ncnc(NCCN4CCOCC4)c23)cc1 was tested, and the AC50 was 11.2 µM (active).
For CN(C)c1ccc(-c2ccc3ncnc(NCc4ccccc4)c3c2)cc1, the AC50 was 7.94 µM (active).
With CC(C)CCN1C(=O)c2ccc(-c3nc4ccccc4c(=O)o3)cc2C1=O the AC50 was 14.1 µM (active).
For COc1ccc(C(=O)N2CCC3(CCCN(Cc4ccccc4OC)C3)CC2)cc1, the AC50 was “inactive”.
For COc1cccc(Nc2ncc3nc(-c4ccccc4)c(=O)n(Cc4cccs4)c3n2)c1, the AC50 was “inactive”.
For O=C(c1csnn1)N1CCC2(CCCN(Cc3ccccc3)C2)CC1, the AC50 was “inactive”.
In the case of C[C@H](NC(=O)c1ccc(Cl)c(Cl)c1)c1ccc(-c2ccccc2)cc1, the AC50 is reported as 1.26 µM (active).
Cn1cc([N+](=O)[O-])c(C(=O)Nc2cc(Oc3cccnc3)cc([N+](=O)[O-])c2)n1 was tested, and the AC50 was 7.94 µM (active).
With COc1ccc(-c2nnn(CC(=O)NCCc3c[nH]c4ccccc34)n2)cc1OC the AC50 was 8.91 µM (active).
With c1ccc(CCc2cccnc2)nc1 the activity, negative = inhibition was -11.1% [at 11.4 µM] (inactive).
C/C(CCN1CCCCc2nc(C)c(C)cc21)=N\O[C@@H](C)c1cc(-c2c(C)cc(C)cc2C)no1 was tested, and the activity, negative = inhibition was -41.4% [at 11.4 µM] (inactive).
For O=c1[nH]c2ccccc2n1CCCN1CCN(C(c2ccccc2)c2ccccc2)CC1, the AC50 was “inactive”.
With COCC(=O)N1CCC2(CCCN(c3ncccn3)C2)CC1 the AC50 was “inactive”.
O=C(/C=C/c1ccccc1)N1CCN(Cc2nc3ccccc3c(=O)[nH]2)CC1 was tested, and the AC50 was 22.4 µM (active).
CC(=O)OC[C@@H]1O[C@@H](O/N=C2/C[C@@H](O)[C@@H](O)[C@@H]3[C@@H]4C(=O)N(C[C@@H]5CCCO5)C(=O)[C@H]4CC[C@H]23)[C@H](OC(C)=O)[C@H](OC(C)=O)[C@@H]1OC(C)=O was tested, and the activity, negative = inhibition was -5.2% [at 11.4 µM] (inactive).
In the case of N=C(N)SCc1nc(-c2ccc(Cl)cc2)no1, the AC50 is reported as 1 µM (active).
For COC(=O)N1CCC2(CCCN(Cc3ccccc3)C2)CC1, the AC50 was “inactive”.
In the case of COC(=O)C1=C(C)Nc2ncnn2C1c1cccnc1 (configuration not stated), the AC50 is reported as “inactive”.
With C=CCC(C)(NCc1ccccc1)c1ccco1 (configuration not stated) the AC50 was 11.2 µM (active).
For CCOc1ccc(NC(=O)c2oc3ccccc3c2NC(=O)CC)cc1, the AC50 was 2.24 µM (active).
For Cc1c(C)n(C(=O)CN2CCC(C)CC2)c2ccccc12, the AC50 was 3.55 µM (active).
With Cc1cc(Nc2ccccc2)nc(N)n1 the AC50 was “inactive”.
C=CCOC(=O)C1=C(C)NC(SCC(=O)OCC)=C(C#N)C1c1ccc(C)cc1 (configuration not stated) was tested, and the AC50 was 2.82 µM (active).
In the case of Cc1ccc(S(=O)(=O)N[C@H](C(=O)O)C(C)C)cc1, the activity, negative = inhibition is reported as 4% [at 11.4 µM] (inactive).
In the case of CC(NC(=O)c1ccc(N2CCCC2=O)cc1)c1ccccc1 (configuration not stated), the AC50 is reported as “inactive”.
CO[C@@H]1COC(=O)C/C=C\[C@H](C)[C@@H](NS(=O)(=O)c2ccc(C)cc2)COC(=O)C/C=C\[C@@H]1C was tested, and the activity, negative = inhibition was -12.5% [at 11.4 µM] (inactive) and -34.1% [at 11.4 µM] (inactive).
Cc1ccc(OCC(=O)Nc2ccccc2-c2ccccc2)cc1 was tested, and the AC50 was 3.55 µM (active).
CN(c1ccccc1)c1ccc(/C=c2\s/c(=C(/C#N)C(=O)C(C)(C)C)n(Cc3ccco3)c2=O)cc1 was tested, and the AC50 was 1.78 µM (active).
For Cc1cc(NC(=O)CSc2n[nH]c(-c3cccs3)n2)no1, the AC50 was 14.1 µM (active).
With Cc1[nH]nc(-c2ccc(O)cc2O)c1-c1ccc(Cl)cc1 the AC50 was 0.282 µM (active).
In the case of COc1ccc(NC(=O)c2cc3n(n2)C(C(F)(F)F)CC(c2ccc4c(c2)OCO4)N3)cc1OC (configuration not stated), the AC50 is reported as “inactive”.
With COc1ccc(C[C@@H]2c3cc(OC)c(OC)cc3CC[N@+]2(C)CCC(=O)OCCCCCOC(=O)CC[N@@+]2(C)CCc3cc(OC)c(OC)cc3[C@H]2Cc2ccc(OC)c(OC)c2)cc1OC the activity, negative = inhibition was -12.9% [at 25.6 µM] (inactive).
With CC(C)NC[C@@H](O)COc1ccccc1-n1cccc1 the AC50 was “inactive”.
COc1ccccc1CNc1ccnc(-c2ccoc2)n1 was tested, and the AC50 was 7.94 µM (active).
CC(C)NC(=O)N1CC[C@@]2(CCCN(C(=O)c3csnn3)C2)C1 was tested, and the AC50 was “inactive”.
With CC(=O)OC[C@@H]1O[C@H](C/C=N\O[C@@H]2O[C@H](COC(C)=O)[C@@H](OC(C)=O)[C@H](OC(C)=O)[C@H]2OC(C)=O)C=C[C@@H]1OC(C)=O the activity, negative = inhibition was 12.3% [at 11.4 µM] (inactive).
In the case of CC(C)C(=O)NCCn1ccc2ccccc21, the AC50 is reported as 6.31 µM (active).
In the case of COc1ccc2c(c1)-c1c(sn(-c3ccc(OC)c(OC)c3)c1=S)C(C)(C)N2, the AC50 is reported as 6.31 µM (active).
For CNCC[C@H](Oc1ccccc1OC)c1ccccc1, the AC50 was “inactive”.
With N[C@H](C(=O)O)[C@@H](O)c1cnc[nH]1 the activity, negative = inhibition was -17.9% [at 11.4 µM] (inactive).
In the case of O=C(NCCCN1CCCCCC1)[C@@H](c1ccccc1)C1CCCCC1, the AC50 is reported as “inactive”.
In the case of NC/C=C\C(=O)O, the AC50 is reported as “inactive”.
In the case of O=S1(=O)OC(c2ccc(O)cc2)(c2ccc(O)cc2)c2ccccc21, the activity, negative = inhibition is reported as 28.4% [at 11.4 µM] (inactive).
For O=c1[nH]c2cc(Cl)ccc2c(O)c1-c1ccc(Oc2ccccc2)cc1, the AC50 was “inactive”.
With COc1cccc([C@H]2Oc3ccc(OC)cc3/C(=N\O[C@@H]3O[C@H](COC(C)=O)[C@H](OC(C)=O)[C@H](OC(C)=O)[C@H]3OC(C)=O)[C@@H]2O)c1 the activity, negative = inhibition was 14.8% [at 11.4 µM] (inactive).
With Cc1cccc(C)c1NC(=S)NC(=O)CCc1ccccc1 the AC50 was 3.55 µM (active).
For O=C(O)Cc1c[nH]c2ccc(O)cc12, the AC50 was “inactive”.
COc1ccc(OC)c(C(=O)CN2C(=O)NC(C)(c3ccccc3)C2=O)c1 (configuration not stated) was tested, and the AC50 was 0.224 µM (active).
In the case of CC(=O)Nc1ccnc(-c2cccnc2)n1, the AC50 is reported as “inactive”.
In the case of CC(C)NC(=O)c1ccc2c(=O)n(Cc3ccco3)c(=S)[nH]c2c1, the AC50 is reported as “inactive”.
With Nc1nc2c(c(=O)[nH]1)N[C@H](CCNc1ccc(C(=O)O)cc1)CN2 the activity, negative = inhibition was 0.2% [at 11.4 µM] (inactive).
For NC(=O)N1c2ccccc2C=Cc2ccccc21, the AC50 was “inactive”.
CC(c1ccccc1C(O)c1ccccc1)N(C)C (configuration not stated) was tested, and the AC50 was “inactive”.
For Cc1ccc(S(=O)(=O)/N=C2/NC(=O)/C(=C/c3cccnc3)S2)cc1, the AC50 was 2.24 µM (active).
In the case of CC(=O)OCC(=O)[C@@]1(O)[C@H](C)C[C@@H]2[C@H]3CCC4=CC(=O)C=C[C@]4(C)[C@]3(F)[C@@H](O)C[C@@]21C, the AC50 is reported as “inactive”.
CCn1c(-c2nonc2NC(=O)c2ccccc2)nc2ccccc21 was tested, and the AC50 was 1.58 µM (active).
COc1ccc2c(Cc3c4ccccc4cc4ccccc34)cncc2c1O was tested, and the AC50 was 2.51 µM (active).
CC(C)(CN)CN was tested, and the activity, negative = inhibition was 26.4% [at 11.4 µM] (inactive).
With COc1ccc(CNc2nc3ccccc3n2Cc2ccccc2)cc1OC the AC50 was 7.94 µM (active).
In the case of O=C1[C@@H]2[C@@H](C(=O)N1c1ccc(OCc3ccccc3)cc1)[C@@H]1c3ccccc3[C@@H]2[n+]2ccccc21, the activity, negative = inhibition is reported as -10.9% [at 11.4 µM] (inactive).
CCCCSc1nc(C)cc(C)c1S(=O)(=O)c1ccccc1C was tested, and the AC50 was 0.562 µM (active).
With C/C(CCN1CCCCc2nc(C)c(C)cc21)=N\O[C@@H](C)CN1CCCCc2nc(C)c(C)cc21 the activity, negative = inhibition was 42.7% [at 11.4 µM] (inactive).
For NCCCCCc1nnc(SCc2ccc(Cl)cc2Cl)o1, the AC50 was 5.62 µM (active).
With COc1cccc(-c2ccc3ncnc(Nc4ccccc4)c3c2)c1 the AC50 was 0.501 µM (active).
With CON(C)C(=O)c1nnc2c(n1)[nH]c1ccccc12 the activity, negative = inhibition was -38.3% [at 11.4 µM] (inactive).
In the case of FC(F)(F)c1ccccc1-c1ccc2ncnc(NCc3cccs3)c2c1, the AC50 is reported as 3.16 µM (active).
With O=C1OCCC1Sc1nnnn1-c1ccccc1 (configuration not stated) the AC50 was 22.4 µM (active).
With Cc1ccc2nc(Nc3nc(-c4ccccc4)cc(=O)[nH]3)nc(C)c2c1 the AC50 was 3.16 µM (active).
With CCC(C)NS(=O)(=O)c1ccc(OCC(=O)NCC2CCCO2)cc1 (configuration not stated) the AC50 was “inactive”.
COCC(=O)N1CCC[C@@]2(CCN(c3ncccn3)C2)C1 was tested, and the AC50 was “inactive”.
